Screens from PubChem.
N-glyco inh – increase of ERlucT glycosylation luciferase signal, primary screen, N-linked glycosylation inhibitor project, D54 ERlucT cells, luminescence, set 2; reporter increase, % at 12.5 µM; actives 0.23% (n = 360,000); D54 ERlucT glycosylation luciferase reporter, 24 h; percent of 100 nM tunicamycin response;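 active means mean luciferase reporter signal, scaled so untreated is 0 and the glycosylation-blocking control 100, at or above a set limit in every replicate; inconclusive means mean reaches the limit but not every replicate does; inactive means mean below the limit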;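 further: luciferase carries N-glycosylation sites so blocking glycosylation raises the light; 0% = median of neutral control wells and 100% = median of 100 nM tunicamycin wells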
CASP6 VEID inh – human caspase-6 inhibitors, primary screen, biochemical, VEID-R110 fluorescence, single point, set 2 | inhibition, % at 12.5 µM | P55212 | purified caspase-6, Z-VEID-R110 cleavage fluorescence | actives 0.53% (n = 350,000);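 active means mean inhibition across replicates at least about 35%, with every replicate also reaching that limit, limit read from the data; inconclusive means only one of the two criteria met; inactive means neither criterion met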;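 further: 0% = median of neutral control wells and 100% = no fluorescence left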
RAD52 anneal inh – RAD52 DNA annealing inhibitors, primary screen, biochemical, FRET, single point, set 2. DNA repair protein RAD52 homolog (Homo sapiens), P43351. recombinant RAD52 DNA annealing, FRET fluorescence. inhibition, % at 18.7 µM. actives 0.46% (n = 360,000);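 active means every replicate showing at least 50% inhibition; inconclusive means mean inhibition at least 50% but not in every replicate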
NSD2 inh – NSD2 histone methyltransferase inhibitors, primary screen, biochemical, AlphaScreen, single concentration, set 2; Histone-lysine N-methyltransferase NSD2 (Homo sapiens), O96028; NSD2 peptide methylation, 120 min; inhibition, % at 12.5 µM; actives 0.54% (n = 310,000); AID 743445, 2014; in the data active means inhibition above about 50%
RAD54 inh – inhibitors of human RAD54 branch migration, primary screen, biochemical, fluorescence, single point; DNA repair and recombination protein RAD54-like (Homo sapiens), Q92698; RAD54 Holliday junction branch migration, FAM/BHQ fluorescence; inhibition, % at 10.4 µM; actives 0.14% (n = 360,000); AID 602329, 2012;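 active means mean normalized replicate activity at least 40 and at least half of replicates scoring 40 or more; inconclusive means only one of the two criteria met; inactive means mean below 40 and under half of replicates reaching 40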;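 further: 0% = median of neutral control wells and 100% = median of positive control wells; inhibitors cause a drop in the FAM fluorescence signal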
Target sequence (Q92698 whole entry, looked up): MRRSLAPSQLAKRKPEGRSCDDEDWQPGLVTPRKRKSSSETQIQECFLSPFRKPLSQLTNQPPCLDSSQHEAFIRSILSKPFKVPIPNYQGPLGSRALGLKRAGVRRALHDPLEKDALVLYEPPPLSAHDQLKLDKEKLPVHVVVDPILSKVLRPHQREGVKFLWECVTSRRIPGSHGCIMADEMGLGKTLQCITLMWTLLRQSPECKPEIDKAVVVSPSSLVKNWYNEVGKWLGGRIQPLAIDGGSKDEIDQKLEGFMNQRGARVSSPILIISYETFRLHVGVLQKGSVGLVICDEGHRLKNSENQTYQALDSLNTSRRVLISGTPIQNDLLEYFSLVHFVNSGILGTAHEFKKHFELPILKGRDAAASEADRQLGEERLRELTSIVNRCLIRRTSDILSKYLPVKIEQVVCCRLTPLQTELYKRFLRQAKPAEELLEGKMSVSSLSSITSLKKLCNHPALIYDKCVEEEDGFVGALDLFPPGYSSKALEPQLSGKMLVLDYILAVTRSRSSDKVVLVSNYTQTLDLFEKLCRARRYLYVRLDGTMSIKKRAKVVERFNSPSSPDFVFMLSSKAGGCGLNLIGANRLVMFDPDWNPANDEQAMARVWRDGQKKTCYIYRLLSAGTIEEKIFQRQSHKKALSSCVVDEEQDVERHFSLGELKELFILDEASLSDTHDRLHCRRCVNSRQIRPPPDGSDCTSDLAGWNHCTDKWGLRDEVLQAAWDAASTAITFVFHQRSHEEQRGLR
Starred values were filed as active, the others as inactive; i = inactive; ? = inconclusive; / = no result shown; ! = a repeat was not active. Only some compounds are listed: those with a hit (about 1.2% of all), similar ones and a draw of the others.

SMILES | N-glyco inh | CASP6 VEID inh | RAD52 anneal inh | NSD2 inh | RAD54 inh
CC(C)NC(=S)N/N=C/c1ccccc1[N+](=O)[O-] | 2 | 0 | -19 | -1 | /
C#CCOCCOCCOCCNc1nc(N2CCN(C(=O)CCCCCCCCCCNC(=O)[C@H](CO)n3cc(CCCSC)nn3)CC2)nc(N2CCN(C(=O)CCCCCCCCCCNC(=O)[C@H](CCCCN)n3cc(CCO)nn3)CC2)n1 | -5 | -303 | 55* | / | -3
NS(=O)(=O)c1ccc2c(c1)C(=NO)c1cc(S(N)(=O)=O)ccc1-2 | 1 | 2 | -5 | -2 | 3
Cc1ccc(-c2ccc([C@H]3[C@H](CO)N4CCCCN(S(=O)(=O)c5cccc(C)c5)C[C@@H]34)cc2)cc1 | / | -3 | 50* | / | 2
C[C@@H]1CCCCO[C@@H](CN(C)Cc2ccc3c(c2)OCO3)[C@@H](C)CN([C@@H](C)CO)C(=O)c2cc(NC(=O)Nc3ccc4c(c3)OCO4)ccc2O1 | / | -3 | 55* | / | 7
CCN(CC)c1ccc(/C=C/c2cccc[n+]2C)c(OC)c1 | 28* | -68 | i | / | -333
O=C(C[C@@H]1C[C@H]2c3cc(NC(=O)NC4CCCCC4)ccc3O[C@H]2[C@@H](CO)O1)NC1CCCCC1 | / | 1 | -1 | / | /
Cc1cc(N2CCN(c3ccccc3)CC2)nc2ccccc12 | -2 | -1 | -3 | 1 | 4
C[C@H](CO)N1C[C@H](C)[C@H](CN(C)Cc2ccc(C(F)(F)F)cc2)Oc2ccc(NC(=O)C3CCCCC3)cc2C1=O | / | 0 | 8 | / | 1
Cc1cc(C=O)c(C)n1-c1ccc(N2CCCCC2)c([N+](=O)[O-])c1 | -4 | / | / | 65* | -1
COCCCNc1nc(-c2ccncc2)nc2ccccc12 | -3 | / | / | -2 | 8
COc1cccc(-c2ccc3c(c2)[C@@H]2[C@@H](CCN2C(=O)c2ccccc2F)[C@@H](CO)N3C)c1 | / | -2 | 69* | / | 13
O=C(NNS(=O)(=O)c1ccc(F)cc1)c1ccccc1F | 0 | 46* | -10 | -2 | -1
C[C@@H]1CN([C@H](C)CO)S(=O)(=O)c2ccc(-c3cncnc3)cc2O[C@H]1CN(C)C | / | 0 | 4 | / | -4
Cc1c(C(=O)N2CCCC2)oc2ccc(Br)cc12 | -1 | 39* | -11 | -6 | 0
Cc1cccc2sc(N(CCN(C)C)C(=O)c3cc(Cl)sc3Cl)nc12 | 0 | / | / | 1 | -6
O=C1CC(NS(=O)(=O)c2cc(F)ccc2F)CN1c1cccc(F)c1 (stereo not given) | -1 | 37* | -13 | 0 | /
Cc1ccc(-c2csc(NC(=O)/C=C/c3ccco3)c2C(=O)O)cc1 | -6 | 75* | -21 | 4 | -8
CCC(=O)N1C[C@@H](C)[C@@H](OC)CN(C)C(=O)c2cc(NC(=O)Nc3cccc(F)c3)ccc2OC[C@H]1C | / | 1 | -2 | / | -10
C[C@@H](NC(=O)c1ncn2c1c(=O)[nH]c1cccnc12)c1ccccc1 | 3 | 0 | -4 | / | -8
COc1ccc(/C=C2\SC(=O)NC2=S)cc1OC | -2 | 45* | -353 | 7 | -48
CCN1CCN(Cc2ccc(NC(=O)c3ccc(C)c(/C=C/c4cnc(Nc5cc(N6CCNCC6)nc(C)n5)cn4)c3)cc2C(F)(F)F)CC1 | -20 | / | / | / | 105*
COc1ccc(CCn2c(=N)c(C(=O)NCC3CCCO3)cc3c(=O)n4cccc(C)c4nc32)cc1 (stereo not given) | 41* | 0 | -21 | -2 | 11
COC(=O)[C@]12CCCCC=C1N(Cc1ccccc1)C(=O)[C@H](CC(=O)NCC13CC4CC(CC(C4)C1)C3)C2 | / | 54* | -18 | / | /
CCNc1nc2c(c(=O)[nH]c(=O)n2C)n1Cc1ccc(F)cc1 | 3 | 0 | -13 | / | -5
COc1ccc(Nc2nc(N3CCCC3)nc3ccccc23)c(OC)c1 | 99* | / | / | / | 100*
Cc1ccc(S(=O)(=O)NC[C@H]2CC[C@H]3[C@H](CN3Cc3cc(F)ccc3F)O2)cc1 | / | 0 | 61* | / | /
COc1ccc(OC)c(NC(=O)CSc2nc3n[nH]c(C)c3c(=N)n2-c2cccc(Cl)c2C)c1 | 7 | 0 | 4 | 4 | -4
Cc1ccc(Sc2ncccc2C(=O)O)cc1 | 0 | / | / | -5 | -14
